Laboratory results taken from the OligoGym collection.

molecular target: CEACAM7; experiment: pooled miR-30 sensor sort-seq; sequence = guide strand; conditions: shRNA
Note: reference of the scale not given here.

Sequence	sensor-assay potency score (higher = more potent)
ATATCTTTGTTCTCCACCGGAT	-0.501
TATTGTCTCTCGACCGTTGTGT	0.904
TATAATTCGATAGTTGGCATGC	-0.121
TAGAGGTCTAACTCTAACAGGG	-0.585
TTGTCTCTCGACCGTTGTGTGC	-1.35
TTATATTTTTTACATATCCTAT	-0.681
AACTTGCTTGTACTGACTCATA	-1.59
TACTTCTTCATTCACAAGATTT	-1.52
AATCATGATGCTGACAGCGGTC	-0.463
AATATCTTTGTTCTCCACCGGA	-0.351
TATATTGTCTCTCGACCGTTGT	-0.124
TAGAATTGTCTGGTTACTTCTT	-0.107
TAAAACCACAATATCTTTGTTC	0.0103

molecular target: CELA2A; experiment: as above; conditions: shRNA

Sequence	sensor-assay potency score (higher = more potent)
TTGTGGTAGTAGTTGCAGCCGA	-0.632
AATCTTAGAGACACTGACTGCC	0.508
TTGCAGCTGGAGATCACGCCAT	-0.881
TTATATTATTTTCCTTCTGTGA	-1.25
ATGTAATTGGAGACCCGCGTGA	-0.77
TCTTAGAGACACTGACTGCCAG	-0.61
TACCACTTGCCATTGGAGCTGT	0.0148
TTGGTTGGAGTTCCAGTCCTTG	-0.732
TTCTTCACCGCCAACCACCCTA	-0.855
TGTGGTAGTAGTTGCAGCCGAG	-0.0375
TAGTAGTTGCAGCCGAGGCGAG	-1.3
ATACTGGTTTTCACGCTGCTGC	-1.06

molecular target: CENPE; experiment: as above; conditions: shRNA

Sequence	sensor-assay potency score (higher = more potent)
TTTATCAACAGTTTCTTTGTGT	1.24
TATTTCACACATTTTCTCCTGA	0.76
TTAGTTGCATCTCTTGATCTTT	0.409
TTGACATCTTTTTTTAACGTAA	-0.388
TGTAGTATCTGAGTCAACCTTA	0.878
TTGAGTATCTATATTCATGTTA	0.243
TAGCTCTTGATGTAACATGAGG	-1.24
TTCTTGAGTATCTATATTCATG	-0.957
TAACACTCTCTAACATTTGTTG	0.0489
TTACTTGGTGGTTCTGTCGGTC	0.00856
TTTGCTTGTATGTAGTTGCAAG	-0.96
TTTATCAATAGTTTCTTGGTGC	0.371
TTTGTCAATAGTTTCCTGCTGC	0.514
TTTTGATTTATCTAAATCCTTT	-0.683
TTGGAGTTCATTTTTCTCCTGT	0.691
